Bioassay records deposited in PubChem BioAssay by several laboratories.
HSF-1 act: increases HSF-1 driven luciferase reporter signal. AID 504408. NIH3T3-HGL HSF-1 luciferase reporter, MG132, 8 h; 100% = twice DMSO control signal. actives 1.7% (n = 300,000). activation, % at 9 µM;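 active means mean replicate activation of at least 50% with a set share of replicates each reaching 50%; inconclusive means only one of those two conditions met; inactive means mean below 50% and too few replicates reaching it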
SMARCA2 act: SMARCA2 function activation, primary screen; MG213 cells, MMTV-luciferase reporter, dexamethasone, overnight; activation, % at 9.1 µM; actives 1% (n = 370,000); AID 652017; in the data active means activation above about 7.8%
MITF act: MITF TRPM1 promoter activation in melanoma cells; SK-MEL-5 TRPM1-promoter luciferase, 24 h; % of positive control, neutral wells = 0; actives 0.75% (n = 300,000); activation, % at 12.5 µM;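 active means mean activation of at least 80% with every replicate also reaching 80%; inconclusive means mean reaches 80% but some replicate falls short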
Wnt bcat act: activators of Wnt/beta-catenin signaling; Wnt/beta-catenin reporter cell assay, activator, plate reader; activation, % at 9.35 µM; actives 1.2% (n = 300,000); in the data active means activation above about 30%, passing the limit was not always enough; inconclusive means no clear call, values can overlap the other calls
esBAF inh: blocks esBAF chromatin remodeling in mouse ES cells | reporter increase, % at 12.5 µM | AID 602393 | Bmi1-luciferase knock-in reporter, 24 h; 100% = twice the neutral-well signal | actives 2% (n = 350,000); in the data active means activation above about 40%; inconclusive means no clear call, values can overlap the other calls;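 further: a rise in the Bmi1 reporter signal indicates esBAF inhibition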
HSF1 inh: HSF1 inhibition; activity change, negative = inhibition, % at 7.5 µM (by protocol); NIH3T3-HGL HSE-luciferase, MG132-induced, luminescence 8 h; stronger effect = lower value; actives 0.77% (n = 300,000);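 active means more than half of replicate wells show activity change below -50%, luminescence cut by over half; inconclusive means some wells, but at most half, below -50%; inactive means no replicate well below -50%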;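 further: luciferase reports HSF-1 transcriptional activity via heat shock element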
Of the large screens only hits and unclear results are named; the others gave an inactive call. A selection: hits, their analogues and other compounds. The true share with any hit is near 4.3%.

COc1ccc(C(=O)Nc2nccs2)cc1OC	esBAF inh inconclusive (no result: Wnt bcat act)
CCOc1ccc(N=Nc2c(N)[nH][nH]c2=O)cc1	HSF1 inh -78 (no result: esBAF inh)
CCOC(=O)N/N=C/c1c(C)nn(-c2ccccc2Cl)c1Cl	none (no result: Wnt bcat act, esBAF inh)
CC1CCCCN1C(=O)c1cc(-c2ccc(Cl)c(Cl)c2)on1 (stereo not given)	HSF-1 act 57.1, MITF act 109.4, esBAF inh inconclusive (no result: Wnt bcat act)
Cc1cc(OCc2cc(C(=O)N(C)C(C)c3ccccn3)no2)cc(C)c1Cl (stereo not given)	esBAF inh 57.2
N#C/C(=C\c1ccc(-c2nc3ccccc3s2)o1)C(N)=O	Wnt bcat act 44 (no result: MITF act, esBAF inh)
O=C(CN1C(=O)c2ccccc2S1(=O)=O)c1ccc2c(c1)OCCCO2	HSF1 inh -87.7 (no result: MITF act, esBAF inh)
Cc1noc(C)c1NC(=O)N(C)C[C@H]1Oc2ccc(NC(=O)Cc3cn(C)c4ccccc34)cc2C(=O)N([C@@H](C)CO)C[C@H]1C	none (no result: HSF-1 act, SMARCA2 act, MITF act, Wnt bcat act, HSF1 inh)
CCCNC(=O)c1ccc(N2CCC3(CC2)CC(c2cccc(Br)c2)=NO3)c(NC(=O)c2ccc(Br)cc2)c1	HSF1 inh -88.8
N/C(=N\c1nc2c(c(=O)[nH]1)CCC2)Nc1ccccc1C(F)(F)F	HSF-1 act 56
O=C1/C(=C/c2ccc([N+](=O)[O-])cc2)C=C(c2ccccc2)N1c1ccccc1	none (no result: Wnt bcat act)
Cc1ccsc1/C=N/Nc1nc2ccccc2s1	HSF-1 act 66, Wnt bcat act 61 (no result: esBAF inh)
Oc1ccccc1C=NNc1nc2ccccc2s1	esBAF inh 51 (no result: HSF-1 act, HSF1 inh)
COc1ccc(OCc2cc(C(=O)NCC3CCCCO3)no2)c(Cl)c1 (stereo not given)	none
CCOC(=O)c1ccc(COC(=O)CNS(=O)(=O)c2ccccc2)cc1	none (no result: esBAF inh)
O=C(C[C@H]1C[C@@H]2c3cc(NC(=O)C4CCC4)ccc3O[C@@H]2[C@@H](CO)O1)NCCc1ccccc1	none (no result: HSF-1 act, SMARCA2 act, MITF act, Wnt bcat act, HSF1 inh)
COCC(=O)N1C[C@@H](C)[C@@H](OC)CN(C)C(=O)c2cc(NC(=O)NC(C)C)ccc2OC[C@H]1C	none (no result: HSF-1 act, SMARCA2 act, MITF act, Wnt bcat act, HSF1 inh)
CCOc1ccc(-c2cc(C(=O)Nc3ccc(F)cc3)[nH]n2)c(C)c1	esBAF inh 65 (no result: HSF-1 act, MITF act, HSF1 inh)
c1coc(-c2nc3ccccc3s2)c1	none (no result: HSF-1 act, esBAF inh, HSF1 inh)
CC(=O)Cn1ncc(Br)c(Br)c1=O	HSF1 inh -94
CCCNC(=O)c1nnsc1S(=O)c1ccc(Cl)cc1 (stereo not given)	HSF1 inh -95.8 (no result: esBAF inh)
CCOc1ccc(C(=O)NC2=NCCS2)cc1	HSF-1 act 66 (no result: MITF act, esBAF inh)
Brc1ccc(OCCOc2cccc3cccnc23)cc1	HSF-1 act 67 (no result: esBAF inh)
O=C(O)c1ccc(N/N=C/c2cccc(C(F)(F)F)c2)cc1	MITF act 110.4, esBAF inh 92.1
C[C@H](NC(=O)C[C@@H]1CC[C@H]2[C@H](COc3ccc(NS(=O)(=O)c4ccc(Cl)cc4)cc3C(=O)N2C)O1)c1ccccc1	none (no result: HSF-1 act, SMARCA2 act, MITF act, Wnt bcat act, HSF1 inh)
C[C@H]1CN([C@@H](C)CO)C(=O)c2cc(NC(=O)CCCN(C)C)ccc2O[C@H]1CN(C)S(=O)(=O)c1ccccc1	none (no result: HSF-1 act, SMARCA2 act, MITF act, Wnt bcat act, HSF1 inh)
COc1ccccc1CNC(=O)C[C@H]1CC[C@@H]2[C@H](COC[C@H](O)CN2C(=O)Nc2ccc(Cl)cc2)O1	esBAF inh 43.2 (no result: HSF-1 act, SMARCA2 act, MITF act, Wnt bcat act, HSF1 inh)
Cc1ccccc1NC(=O)Cn1c(CCC(=O)O)ccc1-c1cccs1	none (no result: esBAF inh)
CCN(CC)c1ccc(NC(=O)c2ccco2)cc1	Wnt bcat act inconclusive
N#C/C(=C\c1ccc(N2CCOCC2)o1)C(=O)Nc1ccc(O)cc1	none (no result: esBAF inh)
Fc1ccc2cnc(-c3ccsc3)cc2c1	none (no result: HSF-1 act, MITF act, esBAF inh, HSF1 inh)
CCC(=O)N(C)C[C@@H]1Oc2ncc(-c3ccc(C)cc3)cc2C(=O)N([C@H](C)CO)C[C@@H]1C	none (no result: HSF-1 act, SMARCA2 act, MITF act, Wnt bcat act, HSF1 inh)
CO[C@@H]1CN(C)C(=O)c2cc(NC(=O)C3CC3)ccc2OC[C@@H](C)N(C(=O)c2cccnc2)C[C@@H]1C	none (no result: HSF-1 act, SMARCA2 act, MITF act, Wnt bcat act, HSF1 inh)
O=C(OC1CCCCC1)c1ccc(NC(=O)C2CCCCC2)cc1	none (no result: Wnt bcat act, esBAF inh)
Fc1ccc2cc(-c3cccnc3)ncc2c1	esBAF inh 50 (no result: HSF-1 act, HSF1 inh)
CC(=O)N(C)C[C@H]1Oc2cc(-c3ccc(C#N)cc3)ccc2S(=O)(=O)N([C@H](C)CO)C[C@H]1C	none (no result: HSF-1 act, SMARCA2 act, MITF act, Wnt bcat act, HSF1 inh)
Cc1ccc(CNc2nc(C)cs2)cc1	MITF act 143.1, esBAF inh 45.8
c1ccc(N2CCN(c3nc(NCc4ccco4)c4ccccc4n3)CC2)cc1	none (no result: MITF act, Wnt bcat act)
c1ccc(CSc2nnc(-c3cccnc3)o2)cc1	esBAF inh 42.4
CC(=O)c1cccc(NC(=S)NC(=O)c2ccc(Br)cc2)c1	none (no result: Wnt bcat act, esBAF inh)
CCOc1ccc(-c2cc(C(=O)NCc3ccc(F)cc3)[nH]n2)c(C)c1	none (no result: HSF-1 act, MITF act, HSF1 inh)
COc1ccccc1C(=O)Nc1nc2ccccc2[nH]1	HSF1 inh -83
Cc1ccc(F)c(CNC(=O)C2(C)CCCN2C(=O)C(C)C)c1F (stereo not given)	Wnt bcat act 36.2 (no result: HSF-1 act, MITF act, HSF1 inh)
Fc1ccc2c(Cl)c(-c3nnc(-c4cccs4)o3)sc2c1	Wnt bcat act 44.0 (no result: MITF act)
CO[C@H](C(=O)N(C)C[C@H]1OCc2ccccc2-c2c(n(C)c3ccccc23)C(=O)N([C@@H](C)CO)C[C@@H]1C)c1ccccc1	none (no result: HSF-1 act, SMARCA2 act, MITF act, Wnt bcat act, HSF1 inh)
N=C1c2ccccc2CN1NC(=O)COc1ccc(Cl)cc1	none (no result: esBAF inh)
COCC(=O)N/N=C\c1ccccc1OC/C=C/c1ccccc1	none
CCn1c(C)c(/C=N/Nc2nc3ccccc3s2)c2ccccc21	HSF-1 act 53 (no result: Wnt bcat act)
COc1ccc(S(=O)(=O)Nc2ccc3c(c2)C(=O)N([C@H](C)CO)C[C@H](C)[C@@H](CN(C)C(=O)CCC(F)(F)F)OCCCC[C@@H](C)O3)cc1	none (no result: HSF-1 act, SMARCA2 act, MITF act, Wnt bcat act, HSF1 inh)
Cn1nc(-c2ccc(Cl)cc2)nc2c(=O)n(C)c(=O)nc1-2	HSF1 inh -95.0 (no result: SMARCA2 act, MITF act)
N#CCC(=O)N/N=C\c1ccccc1OC/C=C/c1ccccc1	esBAF inh 63.8
CC(=O)N(C)C[C@@H]1Oc2ncc(-c3ccc(C)cc3)cc2C(=O)N([C@H](C)CO)C[C@@H]1C	none (no result: HSF-1 act, SMARCA2 act, MITF act, Wnt bcat act, HSF1 inh)
Clc1ccc(-c2ccc(CNCC3CCCO3)o2)cc1 (stereo not given)	HSF-1 act 79
O=C(c1ccc2oc(CCc3ccccc3)nc2c1)N1CCC(O)CC1	MITF act 92
O=C(O)Cc1ccc(C(=O)c2ccc(Cl)cc2)s1	none
